RE007 growth inh: qHTS Assay for Inhibitors of the HIV-1 protein Vpr; AID 651644, 2012; S. pombe RE007 Vpr strain, BacTiter-Glo ATP luminescence, 24 h; 360,000 tested, 0.21% active; Potency, µM (titrated, usually from 92.2 µM), for the others: top-dose activity change, negative = less growth, hits mostly inhibitors; active = well fitted falling curve with a large enough effect; inconclusive = small, poorly fitted or top-dose-only effect; inactive = no such curve, though single readings can be large or run the other way; also: potency is read from the fitted curve at half-maximal effect; % is scaled to controls: 0 for no effect and ±100 for the full control effect; nearly all actives have a fitted effect of over 50% in size
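Fission yeast strain RE007, carrying one chromosomally integrated HIV-1 vpr copy, was seeded at OD 0.01 in PMG+AL medium with 23 nL pinned compound. After 24 h at 30 °C and 99% humidity, viability was read by BacTiter-Glo luminescence.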
Giardia FBPA inh: qHTS Assay for Inhibitors of Fructose-1,6-bisphosphate Aldolase from Giardia Lamblia; Potency, µM (top dose mostly 59.6 µM), inactives show at the top dose activity, negative = inhibition, hits mostly inhibitors; 290,000 tested, 0.71% active; purified Giardia FBPA; A8B2U2; also: potency is read from the fitted curve at half-maximal effect; % is scaled to controls: 0 for no effect and ±100 for the full control effect; nearly all actives have a fitted effect of over 55% in size
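Giardia FBPA (40 nM reagent) was preincubated 10 min at RT with compound (up to 57.5 uM final), then substrate plus GAPDH/TPI/NAD/arsenate coupling system with diaphorase/resazurin was added; resorufin fluorescence (525/598 nm) was read after 20 min.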
TbPYK inhibitor: qHTS of Trypanosoma Brucei Inhibitors | TbPYK enzyme, Kinase-Glo Plus ATP luminescence, 45 min | 410,000 tested, 0.12% active | Potency, µM (highest dose often 76.8 µM), for the others: at the highest dose activity, negative = inhibition, usual class: inhibitors | pyruvate kinase (Trypanosoma brucei), Q57TT1; also: potency is read from the fitted curve at half-maximal effect; % is scaled to controls: 0 for no effect and ±100 for the full control effect; nearly all actives have a fitted effect of over 50% in size
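T. brucei PYK with substrate was exposed to pin-transferred compounds across a concentration series, then started with 130 uM ADP (final). After 45 min at room temperature, Kinase-Glo Plus luminescence was read, normalized and curve-fitted.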
LmPK inh: qHTS Assay for Inhibitors of Leishmania Mexicana Pyruvate Kinase (LmPK); Q27686; purified LmPK, Kinase-Glo ATP luminescence, 1 h; Potency, µM (doses to about 57.5 µM), without a hit: at the highest dose activity change, negative = inhibition, usual class: inhibitors; 290,000 tested, 0.37% active; AID 1721, 2009; also: potency is read from the fitted curve at half-maximal effect; % is scaled to controls: 0 for no effect and ±100 for the full control effect
Target sequence (Q27686 whole entry, looked up): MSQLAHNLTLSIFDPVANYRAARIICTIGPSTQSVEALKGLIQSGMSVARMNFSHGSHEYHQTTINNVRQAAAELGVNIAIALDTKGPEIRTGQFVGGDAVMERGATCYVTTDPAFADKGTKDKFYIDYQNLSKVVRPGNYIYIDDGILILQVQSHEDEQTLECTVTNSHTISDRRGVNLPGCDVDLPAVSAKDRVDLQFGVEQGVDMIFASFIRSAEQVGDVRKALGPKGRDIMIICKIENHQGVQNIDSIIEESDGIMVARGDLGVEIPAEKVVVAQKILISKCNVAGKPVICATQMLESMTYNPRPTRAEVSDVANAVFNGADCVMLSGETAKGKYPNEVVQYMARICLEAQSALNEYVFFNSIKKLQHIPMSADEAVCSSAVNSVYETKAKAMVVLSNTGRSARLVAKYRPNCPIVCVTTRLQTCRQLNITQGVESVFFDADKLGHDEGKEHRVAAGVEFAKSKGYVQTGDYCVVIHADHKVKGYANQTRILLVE
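Kinase-Glo luminescence read after 1 h RT reaction of 0.1 nM LmPK with 0.5 mM PEP and 0.1 mM ADP. Activity scaled between uninhibited and enzyme-free controls.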
Shiga toxin inh: A qHTS for Small Molecule Inhibitors of Shiga Toxin | Vero cells, Shiga toxin protein synthesis inhibition reporter | inhibition, % at 38.7 µM | 290,000 tested, 9.2% active; in the data active = inhibition mostly above about 28%, no sharp cut-off; inactive = mostly below about 43%; also: 0% is about no effect
Cycloheximide cs: Cycloheximide Counterscreen for Small Molecule Inhibitors of Shiga Toxin; cell reporter, cycloheximide protein synthesis inhibition counterscreen; max response, %; 300,000 tested, 12% active; AID 2314, 2010; in the data active = max response mostly above about 13%, no sharp cut-off; inactive = mostly below about 14%; also: read at 38.3 µM for the half of the compounds with a filed dose; 0% is about no effect
Starred values were filed as active, the others as inactive; ? = inconclusive; · = not tested or not shown; [ ] = remark or other dose. The full list was thinned out, with hits kept by preference. Unless noted, calls follow the shape of the dose curve; as a rule, active = well fitted curve in the direction sought with a large enough effect; inconclusive = small, poorly fitted or top-dose-only effect, or another doubt; inactive = no such curve, though single readings can be large; an effect the other way counts as inactive or inconclusive.

SMILES | RE007 growth inh | Giardia FBPA inh | TbPYK inhibitor | LmPK inh | Shiga toxin inh | Cycloheximide cs
N/C(=N\OC(=O)Cc1ccc(Cl)cc1)c1ccncc1 | 3% | 1% | -15% | 3% | 28 | -2
O=[N+]([O-])c1cc(S(=O)(=O)NCCN2CCOCC2)ccc1Sc1nnnn1-c1ccccc1 | -9% | -20% | -2% | 8% | 10 | 16*
CCC(=O)N1CCc2cc(Br)cc(S(=O)(=O)N3CCN(c4ccccc4OC)CC3)c21 | · | · | 2% | · | · | ·
COc1ccc(C(C(=O)NCc2ccccc2)N(C(=O)Cn2nnc3ccccc32)c2ccc(F)cc2)cc1 (stereo not drawn) | · | · | -2% | · | · | ·
Cc1ccc(NC(=O)[C@H](NC(=O)[C@@H]2Cc3ccccc3CN2)c2ccccc2)cc1C | -1% | · | 1% | 6% | 20 | 17*
O=C(COC(=O)c1cccs1)NCCC1=CCCCC1 | 5% | -4% | -1% | -7% | 15 | 14*
CCCCOc1ccc(-c2nnn(CCC(=O)N3CCOCC3)n2)cc1 | 11% | 6% | -11% | -3% | 78* | 36*
CC(C)(C)c1ccc(C(=O)O/N=C(\N)c2ccccc2)cc1 | · | -1% | -3% | -6% | 74* | 60*
N#Cc1c(NC(=O)c2ccccc2)sc2c1CCCCC2 | 5% | 0% | -2% | -8% | 55* | 48*
COc1ccc(-c2noc(N3CCC(C(=O)N(C)c4ccccc4)CC3)n2)cc1 | 3% | 8% | 1% | 2% | 13 | 8.2*
CCCCCCCCCCCCCCCC(=O)O[C@@H]1CC(C)=C(\C=C/C(C)=C\C=C/C(C)=C\C=C\C=C(C)\C=C\C=C(C)\C=C\C2=C(C)C[C@@H](OC(=O)CCCCCCCCCCCCCCC)CC2(C)C)C(C)(C)C1 | · | · | 2% | · | · | ·
O=C(CCCn1c(=O)c2cccn2c2ccc(F)cc21)NCc1ccc(Cl)cc1 | · | · | -4% | · | · | ·
CCN(C(=O)/C=C/c1ccc2c(c1)OCO2)c1ccccc1 | ? | 5% | -9% | 0% | 43* | 21*
CCc1cccc(NC(=O)CSc2ncc3c(n2)-c2ccc(Cl)cc2N(Cc2ccccc2)S3(=O)=O)c1 | · | · | -14% | · | · | ·
CCCc1c(C(=O)N2CCN(c3ccccc3OC)CC2)cnn1-c1ccccc1 | -1% | 0% | 1% | 3% | 20 | 0
CCSc1ncnc2sc3c(c12)CCC3 | 6% | 7% | 4% | 3% | -2 | -1
O=C(CC(Nc1ccc(F)cc1)c1ccccc1)c1ccccc1 (stereo not drawn) | 4% | -1% | 7% | 4% | 91* | 31*
COc1ccc2cc(-c3[nH]ncc3CN3C[C@@H]4CCC[C@H]3C4)ccc2c1 | 12% | -1% | 0% | 11% | 27 | 32*
Cc1nc2ccc(NC(=O)c3ccc(Cl)c(NC(=O)c4cccs4)c3)cc2s1 | -18% | -3% | 3% | 1% | 51 | 20*
O=C(/C=C/c1c(Cl)cccc1Cl)n1cccn1 | -26% | 1% | 3% | -10% | 14 | 9.8*
O=C(O)c1ccc(-c2c[nH]c3ccc(-c4ccccc4)cc23)cc1C1CCCC1 | · | · | 7% | · | · | ·
O=C(CCc1ccccc1)Nc1ccc(F)cc1F | -11% | 1% | -4% | -11% | 67* | 23*
Cc1cc(C)c(C#N)c(SCC(=O)Nc2ccccc2C#N)n1 | · | · | -4% | · | · | ·
CN(C)c1ccc(-c2nc(-c3cccs3)c(-c3cccs3)[nH]2)cc1 | · | · | -14% | · | · | ·
COc1ccc(/C=C/C(=O)c2ccc(C)s2)cc1 | · | -3% | · | · | · | ·
SMILES | RE007 growth inh | Giardia FBPA inh | TbPYK inhibitor | LmPK inh | Shiga toxin inh | Cycloheximide cs
COc1cccc(C=Nc2cc(C)on2)c1O | 4% | 0% | -3% | 16µM* | -8 | -2
CCOC(=O)C1(Cc2ccccc2C)CCCN(C(=O)COC)C1 (stereo not drawn) | 0% | 11% | 2% | -3% | 41* | 23*
COc1cc([C@@H]2c3cc4c(cc3[C@@H](O[C@@H]3O[C@H]5CO[C@@H](C)O[C@@H]5[C@@H](O)[C@H]3O)[C@@H]3COC(=O)[C@@H]23)OCO4)cc(OC)c1O | · | 9% | · | · | · | ·
COc1ccccc1N1C(=O)C=C(Sc2nc(C)cc(C)n2)C1=O | 9% | -22% | 5µM* | ? | 6 | -1
CC(C)c1ccc2c(c1)[C@H]1OCC[C@H]1[C@@H](c1cccs1)N2 | -5% | -7% | -8% | 2% | 59* | 70*
Cc1ccc(Cl)cc1NC(=S)N1CCC(c2ccccc2)C1 (stereo not drawn) | 5% | -5% | -2% | 1% | 27 | 26*
Cc1ccc2cccc(NC(=O)c3ccc(-c4ccc(Cl)cc4Cl)o3)c2n1 | · | · | 3% | · | · | ·
Cc1ccc(-c2csc(/C(C#N)=C(\O)CCl)n2)cc1 | 0% | -19% | -14% | 2% | 93* | 33*
CCCCNC(=S)Nc1ccc(SC(F)F)cc1 | 9% | -11% | 3% | 6% | 149* | 61*
O=C(COC(=O)c1ccccn1)Nc1ccc2c(c1)OCCO2 | 31% | · | 1% | · | · | ·
Cc1cccc(-n2c(O)c(C=Nc3cccc(O)c3)c3ccccc3c2=O)n1 | 7% | -4% | -22% | 2% | -9 | 11
CC1CC1C(=O)OCC(=O)Nc1cccc([N+](=O)[O-])c1 (stereo not drawn) | -16% | -7% | 7% | 0% | 65* | 32*
COc1ccc(-c2oc3cccnc3c2/C=C/c2ccc(OC)c(OC)c2)cc1 | 10% | 0% | -7% | 2% | 17 | 9.9*
CCOc1ccc(-c2cc3c(=O)n(Cc4nc(-c5cccc(OC)c5OC)oc4C)ccn3n2)cc1Cl | · | · | -3% | · | · | ·
O=C(Nc1nc2c(s1)CCCC2)c1cc(-c2ccncc2)nc2ccccc12 | -1% | -2% | -1% | 3% | -2 | 2
CCOc1ccc(NC(=O)c2c(NCc3cccs3)sc3c2CCC(C)C3)cc1 (stereo not drawn) | · | · | -10% | · | · | ·
C=CCOC(=O)/C(=C/c1cccnc1)NC(=O)c1ccccc1 | 28% | 5% | -13% | 1% | -7 | 4
N#Cc1cccc(-c2cncnc2NCc2cccs2)c1 | · | 12% | · | · | · | ·
O=C(Nc1nc2ccccc2[nH]1)c1ccc(F)c(S(=O)(=O)N2CCOCC2)c1 | -10% | 1% | 4% | -8% | 44* | 50*
COc1cc(/C=N/Nc2cccc3cccnc23)cc(OC)c1O | -6% | -27% | ? | ? | 69* | 34*
CC(C)CO/N=C1/C[C@@H](O)[C@@H](O)[C@@H]2[C@@H]3C(=O)N(c4cccc(Oc5ccccc5)c4)C(=O)[C@H]3CC[C@@H]12 | · | -1%[12.9 µM] | · | · | · | ·
CCOc1ccc2nc(-c3cc(NC(C)=O)ccc3O)sc2c1 | -5% | 0% | 0% | 11% | 51 | 35*
CCOC(=O)C(=Cc1ccc(N(C)C)cc1)C(=O)c1ccccc1 | -1% | · | -2% | · | · | ·
Cc1cccc(OCCSc2nc3ccc(NC(=O)COc4ccccc4F)cc3s2)c1 | · | · | -4% | · | · | ·
O=C(Nc1ccccc1F)NC1CCCc2ccccc21 (stereo not drawn) | -11% | -9% | 0% | 6% | 34* | 12
Cn1c(=O)c2ncn(CC(=O)Nc3cccc(-c4nc5ccccc5s4)c3)c2n(C)c1=O | 1% | 2% | ? | -13% | 118* | 53*

Compound activity: PubChem, National Center for Advancing Translational Sciences (NCATS)
